# Compounds without any hit were thinned out: in the full panel of roughly 83,000, 20% have a hit.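 Note: values are percent growth. 100 is the growth of untreated cells, values between 100 and 0 indicate rising inhibition; between -100 and 0 indicates cell death.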 A number with no mark means an inactive call. The source made the active and inactive calls. Rule for the calls: active = growth percent below 10; inactive = the rest.
# Test system: PC-3 prostate
# Test: NCI-60 one-dose screen, 48 h (100 = growth as untreated, 0 = no growth, -100 = all killed)
# Conditions: 10 µM unless noted
row,SMILES,growth
1,CCS(=O)(=O)Nc1cccc(Nc2c3cccc(C)c3nc3c(C)cccc23)c1OC,21.4%
2,Cc1nn(-c2ccccc2)c2nc3c(nc12)C1=NCCN1C(c1ccc(Cl)cc1)N3 (stereo not drawn),55.1%
3,O=C(Nc1cccc(C2=NCCN2)c1)c1ccc(N=Nc2ccc(C(=O)Nc3cccc(C4=NCCN4)c3)cc2)cc1,63.4%
4,COC(=O)[C@@H](Cc1c[nH]c2ccccc12)NC(=O)/C=C/c1ccccc1,18.7%
5,CCOC(=O)C(CCCCC(NC(C)=O)(C(=O)OCC)C(=O)OCC)(NC(C)=O)C(=O)OCC,101%
6,COc1ccc(-c2cc(-c3cc4ccccc4oc3=O)n(-c3ccccc3)n2)cc1,76.1%
7,CC(C)N(C(=S)SSC(=S)N(C(C)C)C(C)C)C(C)C,86.4%
8,CCOC(OCC)c1cnc2nc(NC(C)=O)[nH]c(=O)c2n1,106%
9,CC(C)(C)c1cc(C[P+](c2ccccc2)(c2ccccc2)c2ccccc2)cc(C(C)(C)C)c1O,-10.5% (active)
10,N#Cc1ccc(-c2ccc(-c3cccs3)o2)cc1F,87.5%
11,CCN(C(=O)CCl)C(C)(C)C(SSSC(c1ccc(Cl)cc1)C(C)(C)N(CC)C(=O)CCl)c1ccc(Cl)cc1 (stereo not drawn),63.3%
12,N=C(N)c1ccc(-c2ccc(-c3ccco3)o2)cc1F,24.5%
13,COc1cc2c(cc1OC)-c1cc(OC)c(OC)cc1C(CN(C)C)C2 (stereo not drawn),56.3% [100 µM]
14,CCCCCCCCN=C(NCCCCCCCC)SCc1cccc2ccccc12,-93.2% (active)
15,N=C(N)c1ccc(-c2ccc(-c3cccs3)s2)cc1F,-72.4% (active)
16,COc1ccc2nc(-c3ccc(-c4noc(-c5ccc(Cl)cc5)n4)cc3)[nH]c2c1,67.1%
17,Cc1cccc2nc3ccccc3c(Nc3ccc(NS(C)(=O)=O)cc3)c12,66.7%
18,CC(C)CCSc1nc(Nc2ccccc2)c(C#N)c(-c2ccc(F)cc2)n1,59.1%
19,COc1cc(OC)cc(-c2ccc(-c3ccc(C(=N)N)s3)s2)c1,-83.9% (active)

row,SMILES,growth
1,COc1ccc(-c2ccc(-c3ccc(C(=N)N)s3)s2)cc1,-92.8% (active)
2,C#CCO[C@H]1CC[C@H](OCC#C)[C@@H]2[C@H]1[C@H]1C[C@@H]3[C@@]4(C)CCC[C@@](C)(C(=O)OC)[C@@H]4CC[C@@]23C=C1C(C)C,44.8%
3,COC(=O)[C@H](Cc1cn(C)cn1)NC(=O)[C@H](CC(C)C)NC(=O)Nc1cc(C(F)(F)F)cc(C(F)(F)F)c1,-95.1% [100 µM] (active)
4,O=C1CCCN1C1CCN2CCCc3cccc1c32 (stereo not drawn),91.3%
5,O=C(CCCN1CCC(O)(c2ccc(Br)cc2)CC1)c1ccc(F)cc1,69.7%
6,COc1ccc(/C=N/NC(N)=S)c(OC)n1,105%
7,CCN1C(=O)N(CC)C2C1N=C(SC)N2/N=C/C=C/c1ccccc1OC (stereo not drawn),18.4%
8,C/C(=N\Nc1ccc([N+](=O)[O-])cn1)c1ccc(N)cc1,94.1%
9,N/C(=N\O)c1ncc(-c2ccc(C(F)(F)F)cc2)c(NC2CCCCCC2)n1,-88.9% [100 µM] (active)
10,O=[N+]([O-])c1ccc(Sc2nc(Cl)nc(NC3CCCC3)n2)cc1,-89.5% [100 µM] (active)
11,Cc1cc2nc(CN)[nH]c2cc1C,99.8%
12,ClC1=NC(Cl)C(Cl)=N/C1=N\c1ncn[nH]1 (stereo not drawn),20.3%
13,COc1ccc(CNc2c3ccccc3nc3ccccc23)cc1F,30.4%
14,CCOC(=O)C1C(=O)C=C(c2ccccc2)CC1c1sc(N(C)Cc2ccccc2)nc1Cl (stereo not drawn),76.4%
15,CCOC(=O)c1cc(C(=O)OCC)c(C)nc1C,98.2%
16,O=C1OCC2=C1C(c1ccccc1)c1cc3c(cc1N2CCO)CCC3 (stereo not drawn),15.7%
17,O=C(CC(=O)c1ccccc1F)Nc1ccc([N+](=O)[O-])cc1,98.3%
18,Cc1cc(Nc2c3ccccc3nc3ccccc23)ccc1NS(C)(=O)=O,33.2%
19,COC(=O)CSc1ccc(Cl)cc1,107%

# Reference: PubChem BioAssay (NCI)
